From PubChem BioAssay AID624167 (Sanford-Burnham Center for Chemical Genomics, 2012) come the findings set out here.

This assay is described as follows: inhibition of PEG-3 promoter-driven reporter – cell-based, HeLa, luciferase, CREF/GAPDH counter-screen panel, dose response (AID 624167). The note with it: CREF/GAPDH counter-screens; run 1, dose range 1, at 100 µM (top of the series).
As to `O=C(CNC(=O)C(c1ccccc1)c1ccccc1)N/N=C/c1ccc(O)cc1O`, the inhibition was found to be 30.2%.

Consider `Cc1ccc(NC(=S)NC(=O)c2ccc(F)cc2)cc1S(=O)(=O)Nc1ccccc1Cl`, for which the inhibition worked out at 70.9%.

For `O=C(O)c1ccc(N/N=C/c2ccc(OC(=O)c3cccc(Cl)c3)cc2)cc1`, the inhibition turned out to be 96.4%.

As for `CCc1ccc(/C=C2\SC(=S)N(CCCC(=O)NC3=NCCS3)C2=O)cc1`, the inhibition turned out to be 79.8%.

As for `Nc1nonc1-n1nnc(C(=O)N/N=C/c2cc(Br)ccc2O)c1CNc1ccccc1`, the inhibition was 70.2%.

As to `CC(=O)c1sc2c(c1OC(=O)c1ccc(Cl)cc1Cl)c(=O)n(-c1ccccc1)c(=S)n2-c1ccccc1`, the inhibition was found to be 85.9%.

Regarding `COc1cccc(OC)c1C(=O)Nc1cc(C)nn1-c1nc2ccccc2[nH]1`, the inhibition is 50.8%.

For the compound `CC1CC(C)C(=O)C(C(CC2CC(=O)NC(=O)C2)OC(=O)CC(=O)c2ccccc2)C1` (stereo not drawn), the inhibition is 88.4%.

On to `CCCCC(=O)NC(c1ccccc1)c1ccc2cccnc2c1O` (stereo not drawn), for which the inhibition came out at 47.5%.

`CCCCC(=O)NC(c1ccccc1OC)c1ccc2cccnc2c1O` (stereo not drawn): the inhibition amounted to 37.8%.

As to `O=c1cnnc(N/N=C/c2ccccn2)[nH]1`, the inhibition came to 3.68%.

Take `O=C(N/N=C/c1ccc(Cl)c([N+](=O)[O-])c1)c1cc(-c2ccc3c4c(cccc24)CC3)n[nH]1`: the inhibition came out at 75.4%.

In the case of `Cc1ccc(OCC(=O)c2cc(C)n(Cc3ccco3)c2C)c([N+](=O)[O-])n1`, the inhibition came out at 70.8%.

Take `COC(=O)C1C=CC(OC2OC(COC(C)=O)C(OC(C)=O)C(OC(C)=O)C2OC(C)=O)n2c(=O)n(-c3ccccc3)c(=O)n21` (stereo not drawn): the inhibition is 94.9%.

For `CN(C(=O)COC(=O)/C=C/c1cccc([N+](=O)[O-])c1)C1CCS(=O)(=O)C1` (stereo not drawn), the inhibition was determined as 26%.

As to `O=[N+]([O-])c1ccc(S(=O)(=O)c2ccccc2)nc1`, the inhibition came out at 100%.

Turning to `O=C(O)c1ccc(CN2C(=O)c3cccc4c([N+](=O)[O-])ccc(c34)C2=O)cc1`, the inhibition was 99.1%.

As for `CCCCC(=O)NC(c1ccc(OC)cc1)c1ccc2cccnc2c1O` (stereo not drawn), the inhibition turned out to be 21.2%.

`CCc1ccc(/C=C2\SC(=S)N(CCCC(=O)Nc3cc(C)on3)C2=O)cc1`: the inhibition turned out to be 75.9%.

Turning to `CCCC(=O)NC(c1ccc(C(C)C)cc1)c1ccc2cccnc2c1O` (stereo not drawn), the inhibition stood at 54.3%.

For the compound `O=C(N/N=C\c1c(O)ccc2ccccc12)c1ccc(Cn2cccn2)o1`, the inhibition turned out to be 34.1%.

Regarding `CCN(CC)S(=O)(=O)c1cccc(C(=O)N/N=C(\C)c2ccc(O)cc2O)c1`, the inhibition is -75.3%.

Regarding `COc1ccc(/C=C2\SC(=S)N(CCCC(=O)NNC(=O)c3ccccc3O)C2=O)cc1`, the inhibition came out at 15%.

On to `C(=N\Nc1ccc2ccccc2n1)/c1ccc2c(c1)OCCO2`, for which the inhibition worked out at 99.5%.

`O=C(c1ccco1)N1CCN(C(c2ccccc2Cl)c2nnnn2Cc2cccs2)CC1` (stereo not drawn): the inhibition worked out at 69.4%.

As for `Cc1cc(C)c(C)c(S(=O)(=O)N2CCN(C(=O)c3cc(=O)[nH]c4ccccc34)CC2)c1C`, the inhibition worked out at 71.8%.

For `CCc1ccn2cc(-c3ccc4c(c3)OCO4)nc2c1`, the inhibition was 92.7%.

Take `O=C1C=CC(=O)N1c1ccc(-c2nc3ccccc3o2)cc1`: the inhibition was 100%.

For `CC1=CC2C(C(O)CC3(C)C2CC(C)C32OCOC23COCO3)C2(C)C/C(=C\O)C(=O)C=C12` (stereo not drawn), the inhibition stood at 99.5%.

`O=C(COc1ccc2c(c1)CCC2)Nc1ccccn1`: the inhibition is 95.2%.

As to `COc1ccc(Nc2ncnc3ccc(Br)cc23)c(OC)c1`, the inhibition was determined as 90.8%.

Take `CCCC(=O)NC(c1ccc(N(C)C)cc1)c1ccc2cccnc2c1O` (stereo not drawn): the inhibition was 25.9%.

Turning to `O=C(N/N=C/c1cc([N+](=O)[O-])ccc1O)c1ccc(COc2ccc3c(c2)CCC3)o1`, the inhibition came to 27.1%.
